# Measured values reported in the supplement of paper PMC8728848.
# The full list was thinned out, with the strongest signals kept by preference.
# B1: F17aG (Escherichia coli), Q99003 (protein)
# chain: MTNFYKVFLAVFILVCCNISQAAVSFIGSTENDVGPSLGSYSRTHAMDNLPFVYDTRNKIGYQNANVWHISKGFCVGLDGKVDLPVVGSLDGQSIYGLTEEVGLLIWMGDTKYSRGTAMSGNSWENVFSGWCVGANTASTQGLSVRVTPVILKRNSSARYSVQKTSIGSIRMRPYNGSSAGSVQTTVNFSLNPFTLNDTVTSCRLLTPSAVNVSLAAISAGQLPSSGDEVVAGTTSLKLQCDAGVTVWATLTDATTPSNRSDILTLTGASTATGVGLRIYKNTDSTPLKFGPDSPVKGNENQWQLSTGTETSPSVRLYVKYVNTGEGINPGTVNGISTFTFSYQ
# B2: Awp1 (Candida glabrata) (protein)
# chain: MSLITIFAFLIKATLVLSLDILTPTTLTGDQTFNEDVSVVSSLTLNDGSQYLFNNLLQIAPSSASVTANALAAVSVFTFSLPPSSSLSNSGTLIISNSNTGPSTEQHIVITPNVMANTGTITLSLAHTNTDSSSTLIIDPVTFYNTGTINYESIGSETNDPSLTGNILSIGSSGRTLQNLGTINLNAANSYYLLGTITENSGSINVQKGFLYVNALDFIGNTINLSTTTALAFISPVSQVVRVRGVFFGNIIASVGSSGTFSYNTQTGILTVTTNGVYSYDIGCGYNPALMSGQQETLSFQGNPYDTFLVLVNQPIPSDLTCAAVSSSITPSSSVEPSSSVVPSSSVEPSSSVEPSSSVEPSSSVEPSSSVEPSSSVEPSSSVEPSSSVEPSSSVEPSSSVEPSSSVEPSSSVEPSSSVEPSSSVEPSSSVEPSSSVEPSSSVEPSSSVEPSSSVEPSSLIVPSSSVEPSSSVLPSSSVVPSSSVEPSTPPIPSSSVEPSSSVVPSSPAVPSSSVEPSTPPIPSSSVVSASVFDTSSTLPSSPSVPPSSVSPSTISTPSSSAAPSSFCPTCVSSGTPPAPSSSAIVPTSSAGGGNGGDNREPGAAGQPGAAGQPGAAGQPGAAGQPGAAGQPGAAGQPGAAGQPGAAGQPGAAGQPGAAGQPGAGFGVGSEQPTPGAGAGSGSADGNQSGTGSGTGNGQQGSGQAGSGQAGSGQEGSGQAGSGQAGSGQAGSGQAGSGQAGLDNTASGQSEGGQASAMDGDQSGRDGQSNSGSLLQPNAQQGTGSGTGSDIGADQASGESPGQIGDAQPGSGTDQSSGRHSLAAEARTSQSHSLAADARTRSTTRQTSVIAPDTAPGTASGTAPGTAPGTAVVTTFHGCGTVNHKGMINILLALALLVLL
# Tests used:
# Experiment in all cases: glycan array binding signal (z-score within array); higher = stronger binding
# Details in all cases: glycan notation: IUPAC condensed, linker removed
# [1] = target: GlcNAc(b1-3)Gal
# In short: (§1)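 Columns mapping to the same glycan were averaged after glycan names were converted to IUPAC-condensed notation. The data come from 3228 arrays in the Consortium for Functional Glycomics database, limited to those with an available protein sequence. Binding is reported as a within-array Z-score averaged across arrays of one protein sequence and across linkers.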
# [2] = target: GlcNAc(b1-3)Gal(b1-4)Glc
# In short: as §1
# [3] = target: GlcNAc(b1-3)Gal(b1-4)GlcNAc
# In short: as §1
# [4] = target: GlcNAc(b1-3)[GlcNAc(b1-6)]Gal(b1-4)GlcNAc
# In short: as §1
# [5] = target: GlcNAc(b1-3)[GlcNAc(b1-6)]GlcNAc(b1-4)GlcNAc
# In short: as §1
# [6] = target: GlcNAc3Prop(b1-4)GlcNAc
# In short: as §1
# [7] = target: Neu5Ac(a2-3)Gal(b1-4)GlcNAc(b1-3)Gal
# In short: as §1
# [8] = target: Neu5Ac(a2-3)Gal(b1-4)[Fuc(a1-3)]GlcNAc6S
# In short: as §1
# [9] = target: Neu5Ac(a2-3)Gal6S(b1-4)GlcNAc
# In short: as §1
# [10] = target: Neu5Ac(a2-3)Gal6S(b1-4)[Fuc(a1-3)]GlcNAc
# In short: as §1
# [11] = target: Neu5Ac(a2-3)[GalNAc(b1-4)]Gal(b1-4)Glc
# In short: as §1
# [12] = target: Neu5Ac(a2-3)[GalNAc(b1-4)]Gal(b1-4)GlcNAc
# In short: as §1
# [13] = target: Neu5Ac(a2-6)Gal(b1-4)GlcNAc(b1-2)Man(a1-3)Man(b1-4)GlcNAc(b1-4)GlcNAc
# In short: as §1
# [14] = target: Neu5Ac(a2-6)Gal(b1-4)GlcNAc(b1-2)Man(a1-6)Man(b1-4)GlcNAc(b1-4)GlcNAc
# In short: as §1
# [15] = target: Neu5Ac(a2-8)Neu5Ac(a2-8)Neu5Ac
# In short: as §1
# [16] = target: Neu5Ac(b1-6)GalNAc
# In short: as §1
# [17] = target: Fuc(a1-2)Gal(b1-3)GalNAc(b1-3)Gal(a1-4)Gal(b1-4)Glc
# In short: as §1
# [18] = target: Fuc(a1-2)Gal(b1-3)GlcNAc(b1-2)Man(a1-3)[Fuc(a1-2)Gal(b1-3)GlcNAc(b1-2)Man(a1-6)]Man(b1-4)GlcNAc(b1-4)GlcNAc
# In short: as §1
# [19] = target: Fuc(a1-2)Gal(b1-3)GlcNAc(b1-3)Gal(b1-4)Glc
# In short: as §1
# [20] = target: Fuc(a1-2)Gal(b1-3)GlcNAc(b1-3)GalNAc
# In short: as §1
# [21] = target: Fuc(a1-2)Gal(b1-3)[Fuc(a1-4)]GlcNAc
# In short: as §1
# [22] = target: Fuc(a1-2)Gal(b1-3)[Fuc(a1-4)]GlcNAc(b1-3)[Gal(b1-4)GlcNAc(b1-6)]Gal(b1-4)Glc
# In short: as §1
# [23] = target: Fuc(a1-2)Gal(b1-4)GlcNAc(b1-3)Gal(b1-4)GlcNAc(b1-3)Gal(b1-4)GlcNAc
# In short: as §1
# [24] = target: Fuc(a1-2)Gal(b1-4)[Fuc(a1-3)]GlcNAc(b1-3)[Neu5Ac(a2-6)Gal(b1-4)GlcNAc(b1-6)]Gal(b1-4)Glc
# In short: as §1
# [25] = target: Fuc(a1-2)Gal3S(b1-4)GlcNAc
# In short: as §1
# [26] = target: Fuc(a1-2)[Gal(a1-3)]Gal(b1-3)GalNAc(b1-3)Gal(a1-4)Gal(b1-4)Glc
# In short: as §1
# [27] = target: Fuc(a1-2)[Gal(a1-3)]Gal(b1-3)GlcNAc
# In short: as §1
# [28] = target: Fuc(a1-2)[Gal(a1-3)]Gal(b1-4)GlcNAc(b1-3)GalNAc
# In short: as §1
# [29] = target: Fuc(a1-2)[GalNAc(a1-3)]Gal(b1-3)GalNAc(b1-3)Gal(a1-4)Gal(b1-4)Glc
# In short: as §1
# [30] = target: Fuc(a1-2)[GalNAc(a1-3)]Gal(b1-4)[Fuc(a1-3)]GlcNAc
# In short: as §1
# [31] = target: Fuc(a1-3)[Gal(b1-4)]GlcNAc(b1-2)Man(a1-3)[Fuc(a1-3)[Gal(b1-4)]GlcNAc(b1-2)Man(a1-6)]Man(b1-4)GlcNAc(b1-4)[Fuc(a1-6)]GlcNAc
# In short: as §1
# [32] = target: Gal(a1-4)Gal(b1-4)Glc
# In short: as §1
# [33] = target: Gal(a1-4)Gal(b1-4)GlcNAc
# In short: as §1
# [34] = target: Gal(a1-4)Gal(b1-4)GlcNAc(b1-3)Gal(b1-4)Glc
# In short: as §1
# [35] = target: Gal(b1-2)Gal
# In short: as §1
# [36] = target: Gal(b1-3)GalNAc(a1-3)[Fuc(a1-2)]Gal(b1-4)Glc
# In short: as §1
# [37] = target: Gal(b1-3)GalNAc(b1-4)[Neu5Ac(a2-3)]Gal(b1-4)Glc
# In short: as §1
# [38] = target: Gal(b1-3)GlcNAc(b1-2)[Gal(b1-3)GlcNAc(b1-6)]Man(a1-6)[Gal(b1-3)GlcNAc(b1-2)Man(a1-3)]Man(b1-4)GlcNAc(b1-4)GlcNAc
# In short: as §1
# [39] = target: Gal(b1-3)GlcNAc(b1-3)Gal(b1-4)GlcNAc(b1-6)[Gal(b1-3)GlcNAc(b1-3)]Gal(b1-4)Glc
# In short: as §1
# [40] = target: Gal(b1-3)[Neu5Ac(a2-6)]GalNAc
# In short: as §1
# [41] = target: Gal(b1-4)GlcNAc(a1-6)Gal(b1-4)GlcNAc
# In short: as §1
# [42] = target: Gal(b1-4)GlcNAc(b1-2)Man(a1-6)[GlcNAc(b1-2)Man(a1-3)]Man(b1-4)GlcNAc(b1-4)GlcNAc
# In short: as §1
# [43] = target: Gal(b1-4)GlcNAc(b1-2)[Gal(b1-4)GlcNAc(b1-4)]Man(a1-3)[Gal(b1-4)GlcNAc(b1-2)Man(a1-6)]Man(b1-4)GlcNAc(b1-4)GlcNAc
# In short: as §1
# [44] = target: Gal(b1-4)GlcNAc(b1-2)[Gal(b1-4)GlcNAc(b1-4)]Man(a1-3)[GlcNAc(b1-4)][Gal(b1-4)GlcNAc(b1-2)Man(a1-6)]Man(b1-4)GlcNAc(b1-4)GlcNAc
# In short: as §1
# [45] = target: Gal(b1-4)GlcNAc(b1-3)Gal(b1-4)GlcNAc(b1-3)Gal(b1-4)GlcNAc(b1-3)Gal(b1-4)GlcNAc(b1-2)Man(a1-3)[Gal(b1-4)GlcNAc(b1-3)Gal(b1-4)GlcNAc(b1-3)Gal(b1-4)GlcNAc(b1-3)Gal(b1-4)GlcNAc(b1-2)Man(a1-6)]Man(b1-4)GlcNAc(b1-4)[Fuc(a1-6)]GlcNAc
# In short: as §1
# [46] = target: Gal(b1-4)GlcNAc(b1-3)Gal(b1-4)GlcNAc(b1-6)[Gal(b1-3)]GalNAc
# In short: as §1
binder,measurement,setting,value
B1,glycan array binding signal (z-score),[1],3.9
same,glycan array binding signal (z-score),[2],8.79
same,glycan array binding signal (z-score),[3],4.77
same,glycan array binding signal (z-score),[4],5.68
same,glycan array binding signal (z-score),[5],2.15
same,glycan array binding signal (z-score),[6],11.7
same,glycan array binding signal (z-score),[7],-0.158
same,glycan array binding signal (z-score),[8],0.084
same,glycan array binding signal (z-score),[9],-0.233
same,glycan array binding signal (z-score),[10],-0.245
same,glycan array binding signal (z-score),[11],0.025
same,glycan array binding signal (z-score),[12],-0.241
same,glycan array binding signal (z-score),[13],-0.177
same,glycan array binding signal (z-score),[14],-0.167
same,glycan array binding signal (z-score),[15],-0.234
same,glycan array binding signal (z-score),[16],-0.34
B2,glycan array binding signal (z-score),[17],-0.191
same,glycan array binding signal (z-score),[18],3.11
same,glycan array binding signal (z-score),[19],-0.568
same,glycan array binding signal (z-score),[20],-0.915
same,glycan array binding signal (z-score),[21],0.456
same,glycan array binding signal (z-score),[22],2.29
same,glycan array binding signal (z-score),[23],0.341
same,glycan array binding signal (z-score),[24],0.4
same,glycan array binding signal (z-score),[25],0.168
same,glycan array binding signal (z-score),[26],-0.456
same,glycan array binding signal (z-score),[27],-0.399
same,glycan array binding signal (z-score),[28],-1.3
same,glycan array binding signal (z-score),[29],0.017
same,glycan array binding signal (z-score),[30],-1.15
same,glycan array binding signal (z-score),[31],2.28
same,glycan array binding signal (z-score),[32],2.6
same,glycan array binding signal (z-score),[33],1.02
same,glycan array binding signal (z-score),[34],0.176
same,glycan array binding signal (z-score),[35],-1.15
same,glycan array binding signal (z-score),[36],3.43
same,glycan array binding signal (z-score),[37],-0.686
same,glycan array binding signal (z-score),[38],2.35
same,glycan array binding signal (z-score),[39],2.29
same,glycan array binding signal (z-score),[40],-0.433
same,glycan array binding signal (z-score),[41],3
same,glycan array binding signal (z-score),[42],0.086
same,glycan array binding signal (z-score),[43],-0.236
same,glycan array binding signal (z-score),[44],-0.307
same,glycan array binding signal (z-score),[45],2.42
same,glycan array binding signal (z-score),[46],0.7
